PubChem BioAssay (Tox21)
Records with an inconclusive call do not appear. Calls of active or inactive are those of the source. Unless noted, the call rests on the fitted dose curve; in most records, active means well fitted curve in the direction sought with a large enough effect in the repeat runs; inconclusive means weak or mixed curves; inactive means no such curve, though single readings can be large; an effect the other way counts as inactive or inconclusive.

Legend:
[1] = qHTS assay to identify small molecule antagonists of the constitutive androstane receptor (CAR) signaling pathway - cell viability counter screen (AID 1224837); further: nearly all actives have a fitted effect of over 45% in size
Summary of the method: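 Read-out: CellTiter-Fluor fluorescence after 23 hr at 37 C/5% CO2. Cells: HepG2 double-stable for hCAR and CYP2B6-2.2kb. Compounds tested at 15 concentrations in the presence of CITCO, final concentration 50 nM.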

[2] = target: Nuclear receptor subfamily 1 group I member 3 (Homo sapiens) (UniProt Q14994); experiment: qHTS assay to identify small molecule antagonists of the constitutive androstane receptor (CAR) signaling pathway (AID 1224838);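 further: HepG2 cells stably expressing hCAR with CYP2B6 luciferase reporter stimulated by CITCO; nearly all actives have a fitted effect of over 40% in size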
Summary of the method: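 Read-out: ONE-Glo luciferase luminescence after 30 min at room temperature. HepG2-CYP2B6-hCAR double-stable cells, compounds in 15-point titration plus 50 nM CITCO final, 24 h at 37 C/5% CO2.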

[3] = target: Nuclear receptor subfamily 1 group I member 3 (Homo sapiens) (UniProt Q14994); experiment: qHTS assay to identify small molecule agonists of the constitutive androstane receptor (CAR) signaling pathway (AID 1224839);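 further: HepG2 cells stably carrying human CAR and a CYP2B6 luciferase reporter; nearly all actives have a fitted effect of over 15% in size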
Summary of the method: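 Luminescence read-out (ONE-Glo, 30 min, room temperature) from double-stable HepG2-CYP2B6-hCAR cells exposed 24 h to 15-point compound series in presence of 0.75 uM PK11195 final.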

[4] = qHTS assay to identify small molecule antagonists of the estrogen related receptor signaling pathway with the pleiotropic PPARgamma coactivator (PGC) from Tox21 10K library - cell viability counter screen (AID 1224840; active means well fitted cell-killing curve with a large enough effect in the repeat runs, not every such curve was filed as active; further: nearly all actives have a fitted effect of over 40% in size)
Summary of the method: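 Fluorescence read-out of CellTiter-Fluor viability reagent, added after cells had been exposed to compound in DMSO for 17.5 h at 37 C; 30 min development at 37 C/5% CO2. Cells: PGC/ERR line, 2,000/well.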

[5] = qHTS assay to identify small molecule antagonists of the estrogen related receptor signaling pathway with the pleiotropic PPARgamma coactivator (PGC) from Tox21 10K library (AID 1224841; call rule not given here; further: actives are mostly falling curves and most rising ones were filed inactive; nearly all actives have a fitted effect of over 50% in size; further: potency means the concentration at half of the fitted maximal effect)
Summary of the method: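 Luminescence read-out (One-Glo luciferase reagent, 30 min at room temperature) from PGC/ERR cells exposed to DMSO-dissolved test compounds for 18 h at 37 C; cells, 2,000 per well, had been preincubated 6 h before compound transfer.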

[6] = qHTS assay to identify small molecule agonists of the estrogen related receptor signaling pathway with the pleiotropic PPARgamma coactivator (PGC) from Tox21 10K library (AID 1224842); further: nearly all actives have a fitted effect of over 15% in size
Summary of the method: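 PGC/ERR reporter cell line, 2,000 cells per well, incubated 6 h at 37 C before 23 nL compound in DMSO was added. After 18 h at 37 C, One-Glo luminescence read following 30 min at room temperature.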

[7] = target: Thyrotropin receptor (Homo sapiens) (UniProt P16473); experiment: qHTS assay to identify small molecule agonists of the thyroid stimulating hormone receptor (TSHR) signaling pathway (AID 1224843; calls by dose curve; further: nearly all actives have a fitted effect of over 45% in size)
Summary of the method: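 Agonist-mode screen: TSHR HEK293 cells received test chemicals for half an hour at room temperature, then HTRF cAMP detection reagents for one hour prior to fluorescence measurement. Each chemical ran as a 15-concentration series, triplicated.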

[8] = qHTS assay to identify small molecule agonists of the hypoxia (HIF-1) signaling pathway - cell viability counter screen (AID 1224844; calls by dose curve; further: nearly all actives have a fitted effect of over 50% in size)
Summary of the method: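 CellTiter-Glo luminescence read-out, 30 min RT, taken in the same wells as the beta-lactamase HRE reporter assay; HRE-bla ME-180 cells, 0.5% dialyzed FBS, 17 hr compound treatment at 37C, 5% CO2.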

[9] = qHTS assay to identify small molecule agonists of the hypoxia (HIF-1) signaling pathway (AID 1224846; active means well fitted activation curve with a large enough effect in the signal ratio in the repeat runs, not every such curve was filed as active; the % refers to the signal ratio)
Summary of the method: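 Beta-lactamase FRET read-out (CCF4-AM substrate) from ME-180 cells carrying an HRE-driven bla reporter, after 17 hrs compound exposure at 37C/5% CO2. Cells were seeded at 2,000 per well in 0.5% dialyzed FBS medium and preincubated 5 hrs.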

[10] = qHTS assay to identify small molecule agonists of H2AX - cell viability counter screen (AID 1224847; calls by dose curve; further: top concentration of the series differs between compounds; nearly all actives have a fitted effect of over 30% in size)
Summary of the method: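 CHO-K1 wt, 1000 cells/well, o/n 37C; cpds 15 conc, 3 h 37C, 0.76% DMSO; CellTiter-Glo, 30 min RT, luminescence.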

[11] = qHTS assay to identify small molecule antagonists of the estrogen related receptor (ERR) signaling pathway from Tox21 library (AID 1224848); further: nearly all actives have a fitted effect of over 50% in size; further: potency means the concentration at half of the fitted maximal effect
Summary of the method: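 Quantitative high-throughput format: ERR reporter cells (2,000/well) pre-incubated 6 h, treated 18 h at 37 C with compounds in DMSO alongside positive and negative controls, then read by ONE-Glo luminescence.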

[12] = qHTS assay to identify small molecule agonists of the estrogen related receptor (ERR) signaling pathway from Tox21 library (AID 1224849; calls by dose curve; further: nearly all actives have a fitted effect of over 15% in size); settings: ERR reporter cell line, ONE-Glo luciferase, 18 h; at 92.4 µM (top of the series) unless noted
Summary of the method: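 Luminescence readout (ONE-Glo, 30 min RT) after 18 h compound exposure at 37 C of NTP-supplied ERR reporter cells; cells were plated 6 h before compound addition by pin tool.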

[13] = qHTS RealTime-Glo MT Cell Viability Assay in HepG2 cells - 24 hour (AID 1224867); further: nearly all actives have a fitted effect of over 50% in size
Summary of the method: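 Tox21 10K library screened in qHTS format on HepG2 cells carrying RealTime-Glo reagents. Compounds were added after a 5 h preincubation, and the luminescent signal from continuous culture was measured repeatedly during 40 h treatment.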

[14] = qHTS RealTime-Glo MT Cell Viability Assay in HEK293 cells - 32 hour (AID 1224868); further: nearly all actives have a fitted effect of over 50% in size; further: potency means the concentration at half of the fitted maximal effect
Summary of the method: (§1)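 Luminescence generated by NanoLuc from substrate produced by living HEK293 cells served as the viability signal. Each value reflects the reading at its stated time point during continuous 40 h compound exposure at 37 C.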

[15] = A CellTox Green Cytotoxicity Assay to monitor cytotoxicity in HEK293 cells - 0 hour (AID 1224869); further: nearly all actives have a fitted effect of over 50% in size
Summary of the method: (§2)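 Read-out: fluorescence of a cell-impermeant cyanine dye staining DNA of dead cells, proportional to cytotoxicity. HEK293, 600 cells/well with reagent, compound (23 nL DMSO) added after 5 h; reads at 0, 8, 16, 24, 32, 40 h.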

[16] = qHTS RealTime-Glo MT Cell Viability Assay in HepG2 cells - 40 hour (AID 1224870); further: nearly all actives have a fitted effect of over 50% in size
Summary of the method: (§3)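 HepG2 cells (600/well) mixed with RealTime-Glo MT reagent, settled 5 h at 37 C/5% CO2 before compound addition. Nonlytic NanoLuc luminescence from viable-cell prosubstrate reduction read repeatedly during 40 h treatment at 37 C.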

[17] = qHTS RealTime-Glo MT Cell Viability Assay in HEK293 cells - 16 hour (AID 1224872)
Summary of the method: as §1

[18] = qHTS RealTime-Glo MT Cell Viability Assay in HepG2 cells - 8 hour (AID 1224873); further: nearly all actives have a fitted effect of over 55% in size
Summary of the method: as §3

[19] = A CellTox Green Cytotoxicity Assay to monitor cytotoxicity in HEK293 cells - 40 hour (AID 1224871); further: nearly all actives have a fitted effect of over 45% in size
Summary of the method: as §2

[20] = qHTS assay to identify small molecule agonists of H2AX (AID 1224845; active means well fitted activation curve with a large enough effect in the signal ratio in the repeat runs, not every such curve was filed as active; the % refers to the signal ratio)
Summary of the method: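 Wild-type CHO-K1 cells, plated overnight, exposed 3hr at 37C to 15 concentrations (0.76% DMSO final). Lysed, then HTRF anti-pH2AX (S139) cryptate and anti-H2AX-d2 antibodies, 24 hr room temperature; 665/620 nm emission read.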
On the % scale 0 is the no-effect control and ±100 the full control effect.

Sequence of Nuclear receptor subfamily 1 group I member 3 (Homo sapiens) (Q14994 whole entry, looked up): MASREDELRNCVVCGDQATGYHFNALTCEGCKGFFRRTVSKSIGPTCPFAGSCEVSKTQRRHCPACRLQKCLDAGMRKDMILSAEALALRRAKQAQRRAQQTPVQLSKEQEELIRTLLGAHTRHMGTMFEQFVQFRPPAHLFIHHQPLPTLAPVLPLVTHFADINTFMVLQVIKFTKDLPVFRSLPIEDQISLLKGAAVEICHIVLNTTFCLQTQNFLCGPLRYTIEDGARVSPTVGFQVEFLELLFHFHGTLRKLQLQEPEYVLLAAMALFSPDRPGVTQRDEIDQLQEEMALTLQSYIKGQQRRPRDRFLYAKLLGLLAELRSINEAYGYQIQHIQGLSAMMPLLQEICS
Sequence of Thyrotropin receptor (Homo sapiens) (P16473 whole entry, looked up): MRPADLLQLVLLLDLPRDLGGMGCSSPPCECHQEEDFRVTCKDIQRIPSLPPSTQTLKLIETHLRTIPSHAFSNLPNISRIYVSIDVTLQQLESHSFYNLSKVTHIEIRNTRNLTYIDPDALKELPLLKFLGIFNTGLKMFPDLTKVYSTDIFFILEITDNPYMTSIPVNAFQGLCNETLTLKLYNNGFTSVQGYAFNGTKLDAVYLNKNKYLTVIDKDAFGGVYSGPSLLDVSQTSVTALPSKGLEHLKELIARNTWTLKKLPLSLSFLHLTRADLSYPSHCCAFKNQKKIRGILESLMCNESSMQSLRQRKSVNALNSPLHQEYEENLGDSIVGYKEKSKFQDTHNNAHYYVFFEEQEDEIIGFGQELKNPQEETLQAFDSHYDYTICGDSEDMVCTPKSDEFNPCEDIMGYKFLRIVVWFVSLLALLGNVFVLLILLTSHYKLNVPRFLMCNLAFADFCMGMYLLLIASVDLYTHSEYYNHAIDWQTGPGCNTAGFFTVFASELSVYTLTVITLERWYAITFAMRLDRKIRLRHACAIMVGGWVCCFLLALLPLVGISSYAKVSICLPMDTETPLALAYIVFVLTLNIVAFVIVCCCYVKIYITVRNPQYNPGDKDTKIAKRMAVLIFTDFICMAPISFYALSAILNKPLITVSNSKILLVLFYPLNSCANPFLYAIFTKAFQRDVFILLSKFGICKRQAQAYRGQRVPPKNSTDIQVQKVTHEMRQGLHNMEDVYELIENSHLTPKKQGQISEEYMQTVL

CC/C(=C\C(=N/O)C(N)=O)C(C)[N+](=O)[O-] (stereo not drawn)
inactive: Potency [1] | Potency [2] | Potency [3] | Potency [4] | Potency [5] | Potency [6] | Potency [7] | Potency [8] | outcome [9] | Potency [10] | Potency [11] | activity change, positive = activation [12] 4.01% | Potency [13] | Potency [14] | Potency [15] | Potency [16] | Potency [17] | Potency [18]

CCC(=O)OC(C)(C)C1CC=C(C)CC1 (stereo not drawn)
inactive: Potency [1] | Potency [2] | Potency [3] | Potency [4] | Potency [5] | Potency [6] | Potency [7] | Potency [8] | outcome [9] | Potency [10] | Potency [11] | activity change, positive = activation [12] -6.48% | Potency [13] | Potency [15] | Potency [16] | Potency [19] | Potency [17] | Potency [18]

CC(=O)OC/C=C/c1ccccc1
inactive: Potency [1] | Potency [2] | Potency [3] | Potency [4] | Potency [5] | Potency [6] | Potency [7] | Potency [8] | Potency [20] | outcome [9] | Potency [10] | Potency [11] | activity change, positive = activation [12] 0.279% | Potency [13] | Potency [14] | Potency [15] | Potency [16] | Potency [19] | Potency [17] | Potency [18]

CCN(CC)CCOC(=O)C1(c2ccccc2)CCCC1
inactive: Potency [1] | Potency [2] | Potency [3] | Potency [4] | Potency [5] | Potency [6] | Potency [7] | Potency [8] | outcome [9] | Potency [10] | Potency [11] | activity change, positive = activation [12] 0.628% [at 42.5 µM] | Potency [13] | Potency [14] | Potency [15] | Potency [16] | Potency [19] | Potency [17] | Potency [18]

Cn1c(=O)c2c(ncn2CC(O)CO)n(C)c1=O (stereo not drawn)
inactive: Potency [1] | Potency [2] | Potency [3] | Potency [4] | Potency [5] | Potency [6] | Potency [7] | Potency [8] | Potency [20] | Potency [10] | Potency [11] | activity change, positive = activation [12] 6.5% [at 42.5 µM] | Potency [13] | Potency [14] | Potency [15] | Potency [16] | Potency [19] | Potency [17] | Potency [18]

O=C(O)c1cccc(N(Cc2cccnc2)c2ccc(OC(F)F)c(OC(F)F)c2)c1
active: Potency [11] 61.1 µM
inactive: Potency [1] | Potency [2] | Potency [3] | Potency [4] | Potency [5] | Potency [6] | Potency [8] | Potency [20] | outcome [9] | Potency [10] | activity change, positive = activation [12] -33.2% | Potency [14] | Potency [15] | Potency [19] | Potency [17]

O=C1[C@H](CC[C@H](O)c2ccc(F)cc2)[C@@H](c2ccc(O)cc2)N1c1ccc(F)cc1
active: Potency [5] 26.6 µM | Potency [11] 26.6 µM | Potency [14] 19 µM
inactive: Potency [1] | Potency [2] | Potency [3] | Potency [4] | Potency [6] | Potency [7] | Potency [20] | outcome [9] | activity change, positive = activation [12] -42.1% [at 42.5 µM] | Potency [13] | Potency [15] | Potency [16] | Potency [19] | Potency [18]

O=C(O)[C@@H]1[C@H]2C[C@H]3c4[nH]c5ccccc5c4CCN3C[C@@H]2CC[C@@H]1O
inactive: Potency [1] | Potency [2] | Potency [3] | Potency [4] | Potency [5] | Potency [6] | Potency [7] | Potency [8] | Potency [20] | outcome [9] | Potency [10] | Potency [11] | activity change, positive = activation [12] 1.64% [at 42.5 µM] | Potency [13] | Potency [14] | Potency [15] | Potency [16] | Potency [19] | Potency [17] | Potency [18]

Cl/C(=C\n1cncn1)c1ccc(Cl)cc1Cl
inactive: Potency [1] | Potency [2] | Potency [3] | Potency [4] | Potency [5] | Potency [6] | Potency [7] | Potency [8] | Potency [20] | outcome [9] | Potency [10] | activity change, positive = activation [12] -21.8% [at 42.5 µM] | Potency [13] | Potency [14] | Potency [15] | Potency [16] | Potency [19] | Potency [17] | Potency [18]

N[C@H]1C(O)O[C@H](CO)[C@H](O)[C@@H]1O (stereo partly drawn)
inactive: Potency [1] | Potency [2] | Potency [3] | Potency [4] | Potency [5] | Potency [6] | Potency [7] | Potency [8] | Potency [20] | outcome [9] | Potency [11] | activity change, positive = activation [12] 1.03% | Potency [13] | Potency [14] | Potency [15] | Potency [16] | Potency [19] | Potency [17] | Potency [18]

NC(=S)N/N=C/c1cccnc1
inactive: Potency [1] | Potency [2] | Potency [3] | Potency [4] | Potency [5] | Potency [6] | Potency [8] | Potency [20] | outcome [9] | Potency [10] | Potency [11] | activity change, positive = activation [12] 0.0845% [at 42.5 µM] | Potency [13] | Potency [14] | Potency [15] | Potency [16] | Potency [19] | Potency [17] | Potency [18]

Cc1ccc(C)o1
inactive: Potency [1] | Potency [2] | Potency [3] | Potency [4] | Potency [5] | Potency [6] | Potency [7] | Potency [8] | Potency [20] | outcome [9] | Potency [10] | Potency [11] | activity change, positive = activation [12] 0.55% | Potency [13] | Potency [14] | Potency [15] | Potency [16] | Potency [19] | Potency [17] | Potency [18]

Cc1cccc(Oc2ccccc2)c1
active: Potency [5] 53.1 µM | Potency [11] 26.6 µM
inactive: Potency [1] | Potency [2] | Potency [3] | Potency [4] | Potency [6] | Potency [7] | Potency [20] | outcome [9] | activity change, positive = activation [12] -65.1% | Potency [13] | Potency [15] | Potency [16] | Potency [19] | Potency [18]

CC[C@H](C)[C@H](N)C(=O)O
inactive: Potency [1] | Potency [2] | Potency [3] | Potency [4] | Potency [5] | Potency [6] | Potency [8] | Potency [20] | outcome [9] | Potency [11] | activity change, positive = activation [12] 5.77% [at 42.5 µM] | Potency [13] | Potency [14] | Potency [15] | Potency [16] | Potency [19] | Potency [17] | Potency [18]
